From PubChem BioAssay
Lamin A splicing: changes lamin A minigene splicing in HeLa cells | HeLa LMNA splicing GFP/RFP minigene ratio, 48 h | Potency, µM (top dose mostly 46.1 µM), usual class: inhibitors | 200,000 tested, 0.01% active; active means well fitted inhibition curve with a large enough effect in the signal ratio, with a control signal flat, not every such curve was filed as active; inconclusive means small, poorly fitted or top-dose-only effect, or effect the other way, or a change in a side signal; the % refers to the signal ratio
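S3 HeLa cells stably expressing lamin A-EGFP splicing minigene plus DsRed2, 600 cells/well, 48 h compound exposure at 37C. Laser-scanning cytometry; analysed as GFP (500-530 nm)/RFP (575-640 nm) total intensity ratio; 0.5% DMSO vehicle.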
Luc counter: Kinase-Glo luciferase inhibition (counter-screen); Q27757; Kinase-Glo luciferase, ATP luminescence, 8 min; Potency, µM (titrated, usually from 38.3 µM), actives largely listed as inhibitors; 200,000 tested, 0.28% active; active means well fitted inhibition curve with a large enough effect; inconclusive means small, poorly fitted or top-dose-only effect; further: nearly all actives have a fitted effect of over 60% in size
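Recombinant Kinase-Glo luciferase, 10 uM ATP (linear range), luciferin; imidazole pH 7.2 / KCl / MgCl2 / Tween / BSA buffer; 8 min RT; luminescence.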
PNC assembly inh: blocks assembly of the perinucleolar compartment. PC3M PTB-GFP, PNC prevalence imaging, 16 h; active compounds read low. activity change (PNC), negative = inhibition, % at 10 µM. 140,000 tested, 3.1% active. AID 2417;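 active means readout at or below -70, meaning at least 70% loss of cells showing the perinucleolar compartment, a nuclear body marking cancer cells; inconclusive means readout between -30 and a set limit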
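PC3M cells stably expressing PTB-GFP, 750–1000 cells/well, treated 16 h at 37 °C with compound (23 nl of library stock), in duplicate. After paraformaldehyde fixation and Hoechst stain, imaged at 20x; PNC prevalence scored by image analysis.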
ALDH1A1 inh: inhibitors of human aldehyde dehydrogenase 1A1; Purified ALDH1A1, NADH fluorescence, propionaldehyde substrate; Potency, µM (series often up to 75.3 µM), actives largely listed as inhibitors; 220,000 tested, 7.3% active; AID 1030
HPGD block: HPGD (human) dehydrogenase inhibition | 150,000 tested, 4.3% active | P15428 | purified HPGD, NADH fluorescence kinetic, PGE2 substrate | Potency, µM, actives largely listed as inhibitors
Target sequence (P15428 whole entry, looked up): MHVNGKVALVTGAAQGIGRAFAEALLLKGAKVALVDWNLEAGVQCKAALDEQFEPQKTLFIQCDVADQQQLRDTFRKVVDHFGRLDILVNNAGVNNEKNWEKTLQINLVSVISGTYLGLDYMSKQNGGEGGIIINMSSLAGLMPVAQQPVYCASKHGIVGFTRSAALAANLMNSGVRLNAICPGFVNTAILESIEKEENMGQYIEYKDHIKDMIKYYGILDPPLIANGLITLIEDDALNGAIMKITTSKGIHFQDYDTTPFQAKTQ
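20 nM HPGD preincubated 15 min at room temperature with compound in 50 mM Tris-HCl pH 8, 0.01% Tween 20. Started with 1 mM NAD+ and 30 uM prostaglandin E2; NADH fluorescence (360/450 nm) read 5 times over 30-s intervals, last minus first.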
Numbers stand for hits; . = inactive; ? = inconclusive; / = no result shown; ! = not active in a repeat; [ ] = dose if it differs, or a comment. Compounds with a hit are over-represented: about 10% of the library has one in this group of screens. Unless noted, the call rests on the fitted dose curve; in most records, active means well fitted inhibition curve with a large enough effect (not every such curve was filed as active); inconclusive means small, poorly fitted or top-dose-only effect, or another doubt; inactive means no such curve, though single readings can be large or run the other way.

SMILES | Lamin A splicing | Luc counter | PNC assembly inh | ALDH1A1 inh | HPGD block
COc1cc2c(cc1NC(=O)CSc1nnc(Cc3cccs3)n1C)oc1ccccc12 | . | . | ? | 14.1µM | .
Cc1c(NS(=O)(=O)c2ccccc2)cc(Cl)c(O)c1C | . | . | . | 22.4µM | 31.6µM
CC(C)C[C@@H](CC(=O)N[C@@H](CCC(=O)O)CC(=O)O)NC(=O)[C@@H]1CCCC[C@H]1NC(=O)C[C@@H](NC(=O)C[C@H](CO)NC(=O)[C@@H]1CNCC[C@H]1N)C(C)C | / | . | / | . | .
Cc1cc(N)n(-c2ncnc3scc(-c4ccc(Cl)cc4)c23)n1 | . | . | . | ? | .
N#Cc1c(NC(=O)CCC(=O)O)ccc2ccccc12 | / | .[7.66 µM] | / | .[13.5 µM] | .
O=C(COc1cccc2c1CCN(Cc1ccccc1)C2=O)NCc1ccco1 | . | . | ? | 20µM | .
CC(=O)c1c(N2CCCCC2)nc(=O)n(-c2ccccc2)c1C | . | . | ? | . | .
O=c1cc(NCc2ccc3c(c2)OCO3)[nH]c(=O)n1-c1ccc(Cl)cc1 | . | . | . | . | .
CCOc1ccc(S(=O)(=O)N/N=C(\C)C2CCCCC2)cc1 | . | . | . | 1.8µM | .
O=C(C1CCN(S(=O)(=O)c2cccc3cccnc23)CC1)N1CCN(c2ccccc2)CC1 | . | . | . | . | .
O=C(NCCc1ccc(Cl)cc1)C1CCN(S(=O)(=O)N2CCCC2)CC1 | . | . | . | 3.16µM | .
Cc1cccc(-c2noc(-c3ccc(Cl)cc3[N+](=O)[O-])n2)c1 | ? | . | . | . | 14µM
Clc1cccc(Nc2c3c(nc4ncnn24)CCC3)c1 | . | . | ? | ? | 16µM
CCOC(=O)c1ccc(NS(=O)(=O)CC)cc1 | . | . | . | . | 14µM
C=CCN1C(=O)/C(=C\c2ccco2)C(C(=O)OC)=C1C | . | . | . | . | 32µM
CN=c1scc(-c2ccccc2F)n1/N=C/c1ccc(O)c(O)c1O | .[9.22 µM] | 11µM | / | 5.6µM | /
COc1ccc(-c2cc(C(=O)N3CCN(c4ccccc4OC)CC3)c3cc(C(C)C)ccc3n2)cc1 | . | / | / | / | /
COC(=O)C(OC(=O)c1ccc(OC)cc1)C(=O)OC | . | . | -100 | . | .
O=C(CN(c1ccc(F)cc1)S(=O)(=O)c1ccccc1)NCc1ccco1 | . | . | . | . | .
COC(=O)c1sccc1NC(=S)N1CC(C)CC(C)C1 (centres undefined) | . | . | . | 7.9µM | ?
CCOc1cccc(C(=O)NC(=S)Nc2ccc3c(c2)OCCO3)c1 | / | . | / | 3.98µM | /
COc1ccc(Cn2c(SCc3cc(C)ccc3C)nc3cc(OC)c(OC)cc3c2=N)cc1 | ? | . | -114 | ? | ?
O=C(c1ccco1)N1CCN(C(c2ccc(Cl)cc2)c2nnnn2Cc2ccccc2)CC1 (centres undefined) | . | . | . | ? | .
CCOC(=S)SCC(=O)O | / | .[7.66 µM] | / | ? | .
O=C(c1cccs1)N(Cc1nc2sc3c(c2c(=O)[nH]1)CCCC3)C1CCCC1 | ? | . | -92 | ? | ?
SMILES | Lamin A splicing | Luc counter | PNC assembly inh | ALDH1A1 inh | HPGD block
CC/C(=N\NC(=O)CNC(=O)/C=C/c1ccco1)c1ccccc1 | . | . | . | 14µM | .
CCOC(=O)CSc1nc2sc(C)c(C)c2c(=O)[nH]1 | . | . | . | . | 3.5µM
COc1ccc(-c2cn3nc(N4CCCC(C(=O)NCc5ccccc5OC)C4)sc3n2)cc1 (centres undefined) | . | / | / | / | /
Cc1c(NC(=O)c2cccs2)cccc1-c1nc2cc(Cl)ccc2o1 | . | / | / | / | /
CC(C)(C)C(=O)Nc1ccccc1C(=O)Nc1ccncc1 | . | . | -100 | . | .
O=C(NCC(c1ccc2c(c1)OCO2)N1CCN(c2ccccc2)CC1)C(=O)Nc1ccccc1 (centres undefined) | . | / | / | / | /
O=C(NCc1ccc(F)cc1)c1ccc(Br)o1 | / | . | / | . | /
O=C(COc1ccccc1Cl)Nc1nnc(S(=O)(=O)N2CCCC2)s1 | . | / | / | / | /
CCOc1ccc(C(=O)CCN2CCCCC2)cc1 | ? | . | -127 | 0.016µM | ?
CCc1c(C)sc(NC(=O)c2noc(C)c2[N+](=O)[O-])c1C#N | . | . | / | 17.8µM | /
CCOc1cc(/C=N/NC(N)=O)cc(Br)c1OCC(=O)Nc1cccc2ccccc12 | . | . | . | . | .
COc1ccccc1NC(=S)NC(=O)c1c(-c2ccccc2Cl)noc1C | / | . | / | 0.89µM | /
COc1cc(NC(=O)CCc2c(C)nn(-c3ccc4nncn4n3)c2C)cc(OC)c1OC | . | / | / | / | /
COc1ccc(OCCCC(=O)Nc2nc(-c3ccccn3)cs2)cc1 | . | . | / | 31.6µM | /
Cc1ccc(CNC(=O)c2ccc(CS(=O)(=O)Cc3ccc(F)cc3)o2)cc1 | . | / | / | / | /
Oc1cccc2ccc(SSc3ccc4cccc(O)c4n3)nc12 | / | .[7.66 µM] | / | 4µM | 0.56µM
COc1ccc(C2C(C#N)=C(SC)NC3=C2C(=O)CC(C)(C)C3)cc1 (centres undefined) | . | . | ? | 14µM | .
CC(C)OCCCNC(=O)CCCN1C(=O)CCn2nc(-c3cccn3C)cc21 | . | / | / | / | /
CCn1ncc(Cl)c1C(=O)Nc1ccncc1 | . | . | -114.2 | . | .
O=C(c1ccccc1Sc1ccc([N+](=O)[O-])cc1Cl)N1CCOCC1 | ? | . | / | ? | /
Cc1nn(-c2ccccc2)c(Cl)c1C(=O)Nc1nnc(C2CCCCC2)s1 | ? | . | ? | 4µM | .
COc1ccccc1NC(=O)CSC1=Nc2ccccc2N=C(c2ccc(F)cc2)C1 | . | / | / | / | /
CCN(CC)CCNC(=O)c1ccc(NC(=O)c2cccc(S(=O)(=O)Nc3ccc(C)cc3)c2)cc1 | / | . | / | . | /
CN(C)C(=O)c1ccc(-c2cncnc2NCc2ccccc2)cc1 | . | / | / | . | /
CC1(OC(=O)c2cnc3ccccc3n2)C(=O)C=C2C=C(c3ccsc3)OC=C2C1=O (centres undefined) | / | . | / | . | .
SMILES | Lamin A splicing | Luc counter | PNC assembly inh | ALDH1A1 inh | HPGD block
CCN(CC(=O)Nc1ccc2c(c1)OCCO2)Cc1cc(=O)n2ccsc2n1 | / | . | / | 20µM | /
CCOC(=O)CSc1nc2cc3c(cc2c(=O)n1CCCCCC(=O)NCc1ccc(OC)cc1)OCO3 | . | / | / | / | /
CCOc1cccc(-c2cc(C(=O)N/N=C/c3cccc(OC)c3O)[nH]n2)c1 | / | . | / | . | .
CCc1ccc(NS(=O)(=O)c2ccc(Cl)cc2OC)cc1 | / | . | / | . | .
COc1cc(NC(=O)Nc2ccc3c(c2)OCO3)cc(OC)c1OC | / | . | / | . | /
CC(C)=C1C2CCC1C1C(=O)N(c3ccc4c(c3)OCO4)C(=O)C21 (centres undefined) | . | . | . | . | .
COc1ccc(Cl)cc1NC(=O)CCc1ccccc1 | . | . | . | . | .
Cc1ccnn1Cc1cc(C(=O)O)c2ccccc2n1 | .[9.22 µM] | . | / | . | /
Cc1ccc(S(=O)(=O)N(c2nc(N(C)C)nc(N(C)C)n2)n2cnnc2)cc1 | . | . | . | 5.01µM | .
CSc1nnc2[nH]c(=O)cc(C)n12 | . | / | / | / | /
CN(C(=O)CCc1nc2ccccc2s1)c1ccccc1 | . | . | -112 | . | ?
